Assay results as given in the supplement of paper PMC13380429.

System: Vero E6 infected with SARS-CoV-2
Assay: inhibition of SARS-CoV-2 cytopathic effect; higher = more antiviral protection, active = above 15
Conditions: 48 h

Measured: inhibition of SARS-CoV-2 cytopathic effect

CC1(C)[C@@H](OC(=O)CCC(=O)O)CC[C@]2(C)[C@H]3C(=O)C=C4[C@@H]5C[C@@](C)(C(=O)O)CC[C@]5(C)CC[C@@]4(C)[C@]3(C)CC[C@@H]12
inactive: 1 nM 0.51% | 8.33 nM 0.66% | 100 nM 1.43% | 833.33 nM 1.74% | 10000 nM -1.29%

CS(=O)(=O)c1ccc(-c2nnc(/C=C/c3nnc(-c4ccc(C#N)cc4)o3)n2-c2ccccc2Cl)nc1
inactive: 1 nM 0.69% | 8.33 nM 0.31% | 100 nM -0.3% | 833.33 nM -2.5% | 10000 nM 2.17%

CCCn1c(=O)c2nc(-c3ccccc3)[nH]c2n(CCC)c1=O [1,3-dipropyl-8-phenylxanthine]
inactive: 1 nM -3.41% | 8.33 nM -2.62% | 100 nM -2.96% | 833.33 nM -3.56% | 10000 nM -1.61%

CCn1ccnc1CC1COc2ccccc2O1 (stereo not given) [imiloxan]
inactive: 1 nM 2% | 8.33 nM -0.87% | 100 nM -0.32% | 833.33 nM 4.69% | 10000 nM -0.13%

N#C/C(=C\c1ccc(O)c(O)c1)C(=O)NCc1ccccc1
inactive: 1 nM 5.06% | 8.33 nM 3.47% | 100 nM 7.47% | 833.33 nM 0.08% | 10000 nM 5.05%

O=C(O)Cc1cccc2c(=O)cc(-c3ccccc3)oc12 [mitoflaxone]
inactive: 1 nM 1.27% | 8.33 nM 0.65% | 100 nM 1.42% | 833.33 nM 1.5% | 10000 nM 0.08%

Cc1ccc(-c2n[nH]c3c2C(c2cccc(O)c2)N(c2ccc(C(=O)O)cc2)C3=O)cc1 (stereo not given)
inactive: 1 nM -0.75% | 8.33 nM -0.46% | 100 nM 3.03% | 833.33 nM 3.6% | 10000 nM 5.17%
